# From PubChem BioAssay
# Shn3 inh set2: Schnurri-3 reporter inhibition in Clone20 osteoblasts | Clone20 osteoblast Shn3 3'UTR firefly luciferase, 24 h | hit rate 0.52% among 360,000 | AID 588674 | inhibition, % at 12.5 µM;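 active = mean inhibition of at least 75% with every replicate also reaching 75%; inconclusive = mean inhibition at least 75% but some replicate below; inactive = mean inhibition below 75%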;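 note: 0% = median of neutral control wells and 100% = pilot-screen positive control compound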
# Beta apoptosis: beta cell apoptosis inhibition. AID 435005. protection from apoptosis, % (concentration not given with the values). INS-1E cytokine-induced death, ATP luminescence, 48 h; percent of positive-control rescue, neutral wells zero. hit rate 0.8% among 300,000;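 active = Every replicate reaches about 75%, or at least half do and their mean reaches it too, limit read from the data; inconclusive = At least half of replicates reach the limit but their mean does not; inactive = Under half of replicates reach the limit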;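 note: 0% = cytokine-treated negative control wells and 100% = positive control rescue; higher means more ATP so stronger rescue from cytokine killing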
# CSC inhib: blocks cancer stem cells. cancer stem cell-like cells viability, luminescence. inhibition, % at 7.5 µM. hit rate 1.1% among 300,000. AID 2717; in the data active = inhibition above about 75%; inconclusive = no clear call, values can overlap the other calls; tested in HMLE shEcad cells
# PfHsp90 set2: inhibits growth of yeast expressing Plasmodium falciparum Hsp90 | AID 504621 | hit rate 0.32% among 310,000 | S. cerevisiae expressing PfHsp90, BacTiter-Glo ATP, 48 h; yeast lacking PDR1 and PDR3 efflux regulators | inhibition, % at 9.4 µM;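 active = every replicate shows inhibition above about 80%, whatever the replicate mean, limit read from the data; inconclusive = mean inhibition reaches the set limit but some replicate falls short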;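 note: 0% = DMSO neutral controls and 100% = 20 µM radicicol positive controls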
# Calb FLC: affects C. albicans growth with fluconazole | C. albicans CaCi-2 (fluconazole-resistant clinical isolate) + fluconazole, Alamar Blue growth, 48 h | growth inhibition, % (test concentration not listed) | hit rate 0.57% among 300,000;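 active = growth inhibition above about 58% in most replicates, limit read from the data, passing the limit was not always enough; inconclusive = exactly half the replicates above a set limit; inactive = most replicates below a set limit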;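 note: all wells also contain fluconazole at 8 µg/ml as a sub-toxic cotreatment; 0% = median of DMSO wells and 100% = median of geldanamycin control wells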
# An asterisk follows results filed as active; ? = inconclusive; nt = not tested or not shown; + = active, no number; ! = not active in a repeat. The list is not random: actives were taken first. Their share in the collection is about 2.2%.
SMILES,Shn3 inh set2,Beta apoptosis,CSC inhib,PfHsp90 set2,Calb FLC
COc1ccc(C(=O)COC(=O)c2cc([N+](=O)[O-])ccc2N2CCOCC2)c(OC)c1,2,15,7,+,-2
CC(C)=CCC/C(C)=C/CNC(=O)C[C@H]1C[C@H](C(=O)N2CCOCC2)[C@@]2(C)c3[nH]c4cc(CCC(=O)N(C)C)ccc4c3CCN2C1=O,89*,nt,nt,5,nt
Cc1nc2sc(C(c3cccc(F)c3)N3CCCC(C)C3)c(O)n2n1 (stereo not given),5,1,21,-12,85*
COc1ccccc1N1CCN(CCN2C(=O)C3CCCCN3C2=O)CC1 (stereo not given),8,-6,-13,10,-6
Cn1ncc2c(O/N=C(\N)c3ccc(C(C)(C)C)cc3)ncnc21,5,110*,108*,-34,-2
OC(COCC(F)(F)C(F)(F)C(F)(F)C(F)F)Cn1c2ccc(Cl)cc2c2cc(Cl)ccc21 (stereo not given),8,nt,116*,-47,-1
CCOC(=O)C(CC(=O)Nc1nc(C(C)=O)c(C)s1)C(C)c1ccccc1 (stereo not given),11,2,1,3,nt
c1ccc(-c2nnc(SCc3ccncc3)o2)cc1,-39,nt,nt,nt,nt
O=S1(=O)C=C(Sc2nc3ccccc3s2)c2ccccc21,nt,122*,141*,nt,4
Cc1cc(O)c(C(C)C)cc1NC(=O)Nc1ccc([N+](=O)[O-])cc1,28,nt,nt,0,nt
COCCNC(=O)Cn1nc(-c2ccc(C)cc2)ccc1=O,-15,-11,-6,2,-1
CCCSc1nsc(NC(=O)CC)n1,-68,nt,-9,10,-2
COc1ccc(Nc2cc(C)nc(N3CCOCC3)n2)cc1,0,-5,nt,12,nt
Cn1c(-c2ccsc2)c(-c2cccs2)c2cc(Br)ccc21,-5,-14,80*,5,nt
Fc1ccc(/C=N/NC(=S)Nc2ccc(Cl)cc2Cl)cc1,-7,2,28,9,0
O=C(/C=C/c1cccs1)NC(=S)NNC(=O)c1ccccc1O,70,31,nt,28,118*
NNC(=O)c1cc(S(=O)(=O)N2CCOCC2)c[nH]1,9,-3,nt,17,nt
COC(=O)c1ccccc1-c1c2ccc(=N)cc-2oc2cc(N)ccc12,-9,99*,nt,5,nt
Cc1ccc(NC(=O)Nc2cccc([N+](=O)[O-])c2)cc1F,27,93*,21,-10,-27
Cc1cccc(NC(=O)CSCC(=O)N(CCC(C)C)c2c(N)n(Cc3ccccc3)c(=O)[nH]c2=O)c1,-12,-4,-13,-69,nt
Cc1ccc(C(=O)N/C(=C\c2ccc(-c3ccc(Br)cc3)o2)C(=O)NCCCN(C)C)cc1,6,100*,?,13,11
COC(=O)[C@H](CCSC)NC(=O)Cn1cnc2c(NCc3ccccc3)ncnc21,-24,nt,nt,-3,nt
CCC(C)OC(=O)C[N+](C)(C)CCOC1CC2CCC1(C)C2(C)C (stereo not given),63,19,30,-10,87*
CC(=O)ON=C1C=CC(=C(C#N)c2ccccc2)C=C1,16,nt,nt,nt,nt
COc1ccc(C(NC(=O)CN2CCCCCC2)c2ccc(OC)cc2)cc1,7,-4,1,10,-9
O=C(NC(O)C(=O)c1ccccc1)c1ccccn1 (stereo not given),-13,-1,nt,-4,-7
CCCOC1CCCN(Cc2nc(-c3ccc(C(=O)OC)cc3)no2)C1 (stereo not given),-12,-6,-13,-8,-7
O=C(Nc1ccc(S(=O)(=O)Nc2ncccn2)cc1)c1ccccc1NS(=O)(=O)c1ccc(Cl)cc1,-14,-2,3,4,1
S=c1[nH]nc(-c2ccccc2)n1/N=C/c1ccc(-c2ccccc2Cl)o1,13,7,102*,-31,28
Cc1ccc(-n2nc3c(=O)n(CCCC(=O)N4CCC(C(N)=O)CC4)nc(C)c3c2C)cc1,-1,-7,-4,0,6
